# Data from ChEMBL document CHEMBL1961873, “Compounds: GSK PKIS; Assays: Nanosyn kinase panel” (2012).
# Tests used:
# [1] = biological target: Sphingosine kinase 1 (Homo sapiens) (UniProt Q9NYA1); conditions: at 1 µM;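 further: mean SPHK1 inhibition value reported from the GSK PKIS kinase panel screen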
# [2] = biological target: T1, Sphingosine kinase 2 (Homo sapiens) (UniProt Q9NRA0); conditions: at 0.1 µM
# T1 sequence (whole entry): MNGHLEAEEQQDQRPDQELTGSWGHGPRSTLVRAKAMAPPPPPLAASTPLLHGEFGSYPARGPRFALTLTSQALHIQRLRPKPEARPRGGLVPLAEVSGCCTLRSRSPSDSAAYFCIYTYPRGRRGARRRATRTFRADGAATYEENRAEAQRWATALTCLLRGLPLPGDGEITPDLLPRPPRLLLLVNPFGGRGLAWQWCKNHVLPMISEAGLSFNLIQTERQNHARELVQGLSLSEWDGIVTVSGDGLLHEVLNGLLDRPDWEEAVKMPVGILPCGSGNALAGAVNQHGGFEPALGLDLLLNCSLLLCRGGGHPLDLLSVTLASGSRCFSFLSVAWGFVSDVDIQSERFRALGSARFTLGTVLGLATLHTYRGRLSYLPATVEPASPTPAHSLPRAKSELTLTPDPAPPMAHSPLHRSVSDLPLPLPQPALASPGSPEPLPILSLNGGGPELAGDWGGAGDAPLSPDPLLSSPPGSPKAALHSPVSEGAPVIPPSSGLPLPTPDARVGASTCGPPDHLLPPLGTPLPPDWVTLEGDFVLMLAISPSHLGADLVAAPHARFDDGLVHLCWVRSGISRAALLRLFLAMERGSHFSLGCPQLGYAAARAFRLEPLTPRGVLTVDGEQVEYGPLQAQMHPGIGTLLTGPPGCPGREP
# [3] = biological target: T1, Sphingosine kinase 2 (Homo sapiens); conditions: at 1 µM
# [4] = biological target: Casein kinase II subunit alpha (Homo sapiens) (UniProt P68400); conditions: at 0.1 µM
# [5] = biological target: Casein kinase II subunit alpha (Homo sapiens) (UniProt P68400); conditions: at 1 µM
# [6] = biological target: T2, Inhibitor of nuclear factor kappa-B kinase subunit alpha (Homo sapiens) (UniProt O15111); conditions: at 0.1 µM
# T2 sequence (whole entry): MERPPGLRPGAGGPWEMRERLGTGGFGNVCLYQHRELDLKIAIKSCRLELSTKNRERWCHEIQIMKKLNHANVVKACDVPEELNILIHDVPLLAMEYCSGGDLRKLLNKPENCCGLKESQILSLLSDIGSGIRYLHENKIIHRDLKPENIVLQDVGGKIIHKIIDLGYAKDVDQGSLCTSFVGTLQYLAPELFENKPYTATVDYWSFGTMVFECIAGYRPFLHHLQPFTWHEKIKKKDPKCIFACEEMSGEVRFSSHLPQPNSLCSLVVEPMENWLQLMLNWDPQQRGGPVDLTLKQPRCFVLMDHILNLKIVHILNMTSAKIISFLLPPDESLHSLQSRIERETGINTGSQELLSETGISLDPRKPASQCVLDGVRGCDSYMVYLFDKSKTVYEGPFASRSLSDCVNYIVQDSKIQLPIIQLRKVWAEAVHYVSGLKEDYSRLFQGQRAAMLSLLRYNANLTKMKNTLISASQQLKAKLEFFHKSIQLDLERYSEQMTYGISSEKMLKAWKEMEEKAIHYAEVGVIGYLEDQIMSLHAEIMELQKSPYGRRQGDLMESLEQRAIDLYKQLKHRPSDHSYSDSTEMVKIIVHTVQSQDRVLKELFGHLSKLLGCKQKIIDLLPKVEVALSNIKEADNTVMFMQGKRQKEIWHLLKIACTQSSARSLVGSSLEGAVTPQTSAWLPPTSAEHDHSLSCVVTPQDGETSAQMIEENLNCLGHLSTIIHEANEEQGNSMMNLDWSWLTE
# [7] = biological target: T2, Inhibitor of nuclear factor kappa-B kinase subunit alpha (Homo sapiens); conditions: at 1 µM
# [8] = biological target: T3, Inhibitor of nuclear factor kappa-B kinase subunit beta (Homo sapiens) (UniProt O14920); conditions: at 0.1 µM
# T3 sequence (whole entry): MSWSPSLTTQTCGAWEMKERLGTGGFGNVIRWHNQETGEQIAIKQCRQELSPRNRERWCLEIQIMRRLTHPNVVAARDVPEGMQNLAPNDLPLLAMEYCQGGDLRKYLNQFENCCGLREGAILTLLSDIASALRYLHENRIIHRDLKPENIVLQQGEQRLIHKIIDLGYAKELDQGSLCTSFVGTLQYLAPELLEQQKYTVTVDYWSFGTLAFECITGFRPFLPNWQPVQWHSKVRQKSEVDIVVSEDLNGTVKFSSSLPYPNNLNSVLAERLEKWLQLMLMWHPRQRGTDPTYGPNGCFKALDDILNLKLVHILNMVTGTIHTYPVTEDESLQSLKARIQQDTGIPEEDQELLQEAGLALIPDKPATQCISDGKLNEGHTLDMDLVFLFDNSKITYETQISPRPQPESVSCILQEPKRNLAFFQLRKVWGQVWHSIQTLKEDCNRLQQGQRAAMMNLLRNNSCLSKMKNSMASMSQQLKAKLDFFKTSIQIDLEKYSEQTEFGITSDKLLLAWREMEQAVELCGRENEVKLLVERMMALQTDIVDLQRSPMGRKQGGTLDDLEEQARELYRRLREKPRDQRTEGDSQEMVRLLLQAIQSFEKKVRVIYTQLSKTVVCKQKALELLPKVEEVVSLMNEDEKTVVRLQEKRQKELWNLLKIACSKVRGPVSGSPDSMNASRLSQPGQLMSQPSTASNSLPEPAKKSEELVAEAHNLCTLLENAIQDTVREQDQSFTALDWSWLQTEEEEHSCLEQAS
# [9] = biological target: T3, Inhibitor of nuclear factor kappa-B kinase subunit beta (Homo sapiens); conditions: at 1 µM
# [10] = biological target: T4, Inhibitor of nuclear factor kappa-B kinase subunit epsilon (Homo sapiens) (UniProt Q14164); conditions: at 0.1 µM
# T4 sequence (whole entry): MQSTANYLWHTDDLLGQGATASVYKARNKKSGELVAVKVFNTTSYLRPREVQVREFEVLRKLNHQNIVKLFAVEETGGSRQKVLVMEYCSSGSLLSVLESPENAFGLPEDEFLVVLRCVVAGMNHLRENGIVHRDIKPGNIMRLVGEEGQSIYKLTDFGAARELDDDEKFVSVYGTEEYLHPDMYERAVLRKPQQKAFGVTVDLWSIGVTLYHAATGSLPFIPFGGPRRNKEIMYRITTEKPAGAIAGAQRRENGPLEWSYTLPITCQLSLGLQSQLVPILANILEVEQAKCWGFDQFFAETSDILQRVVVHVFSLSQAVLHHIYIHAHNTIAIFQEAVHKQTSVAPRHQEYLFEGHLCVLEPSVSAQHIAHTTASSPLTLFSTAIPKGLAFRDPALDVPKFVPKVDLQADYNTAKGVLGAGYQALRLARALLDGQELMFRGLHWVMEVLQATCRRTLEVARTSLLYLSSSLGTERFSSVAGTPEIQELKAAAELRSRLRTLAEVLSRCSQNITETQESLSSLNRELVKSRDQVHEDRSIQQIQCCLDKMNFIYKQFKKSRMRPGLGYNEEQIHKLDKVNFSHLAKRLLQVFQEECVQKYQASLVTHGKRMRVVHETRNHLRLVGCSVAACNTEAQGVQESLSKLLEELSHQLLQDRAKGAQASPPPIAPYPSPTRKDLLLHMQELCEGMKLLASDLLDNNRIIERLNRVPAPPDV
# [11] = biological target: T4, Inhibitor of nuclear factor kappa-B kinase subunit epsilon (Homo sapiens); conditions: at 1 µM
# [12] = biological target: T5, Serine/threonine-protein kinase Nek1 (Homo sapiens) (UniProt Q96PY6); conditions: at 0.1 µM
# T5 sequence (whole entry): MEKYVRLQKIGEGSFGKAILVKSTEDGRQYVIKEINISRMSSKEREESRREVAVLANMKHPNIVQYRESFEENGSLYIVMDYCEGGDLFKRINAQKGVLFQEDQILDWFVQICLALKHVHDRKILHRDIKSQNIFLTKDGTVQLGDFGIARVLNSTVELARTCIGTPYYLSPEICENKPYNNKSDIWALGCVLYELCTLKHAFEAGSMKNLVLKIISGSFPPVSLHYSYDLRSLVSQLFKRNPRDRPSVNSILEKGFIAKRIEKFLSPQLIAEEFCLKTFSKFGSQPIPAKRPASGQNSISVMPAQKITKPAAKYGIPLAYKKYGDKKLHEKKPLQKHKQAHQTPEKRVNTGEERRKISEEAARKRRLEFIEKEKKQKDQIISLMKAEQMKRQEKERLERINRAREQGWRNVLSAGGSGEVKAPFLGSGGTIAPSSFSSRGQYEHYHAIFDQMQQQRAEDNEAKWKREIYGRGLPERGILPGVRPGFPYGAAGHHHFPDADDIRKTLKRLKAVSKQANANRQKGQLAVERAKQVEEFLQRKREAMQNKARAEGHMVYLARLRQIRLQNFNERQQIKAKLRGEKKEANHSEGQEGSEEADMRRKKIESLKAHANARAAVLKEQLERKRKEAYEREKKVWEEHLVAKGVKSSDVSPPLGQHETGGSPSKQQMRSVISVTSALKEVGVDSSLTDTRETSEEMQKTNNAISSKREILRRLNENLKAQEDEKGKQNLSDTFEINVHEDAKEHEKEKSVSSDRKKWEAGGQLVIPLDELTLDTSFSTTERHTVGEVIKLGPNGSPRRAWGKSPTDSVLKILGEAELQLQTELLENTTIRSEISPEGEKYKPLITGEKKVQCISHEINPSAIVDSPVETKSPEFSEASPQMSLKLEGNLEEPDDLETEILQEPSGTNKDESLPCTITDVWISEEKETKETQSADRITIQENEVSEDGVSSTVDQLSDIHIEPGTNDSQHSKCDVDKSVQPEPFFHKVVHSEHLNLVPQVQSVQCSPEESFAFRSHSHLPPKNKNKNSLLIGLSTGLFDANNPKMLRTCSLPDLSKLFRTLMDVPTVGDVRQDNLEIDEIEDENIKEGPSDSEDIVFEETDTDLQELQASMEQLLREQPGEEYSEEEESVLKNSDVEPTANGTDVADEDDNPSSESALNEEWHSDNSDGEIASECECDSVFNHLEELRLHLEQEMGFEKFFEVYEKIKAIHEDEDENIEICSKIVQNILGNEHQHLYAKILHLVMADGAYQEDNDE
# [13] = biological target: T5, Serine/threonine-protein kinase Nek1 (Homo sapiens); conditions: at 1 µM
# [14] = biological target: T6, Serine/threonine-protein kinase Nek2 (Homo sapiens) (UniProt P51955); conditions: at 0.1 µM
# T6 sequence (whole entry): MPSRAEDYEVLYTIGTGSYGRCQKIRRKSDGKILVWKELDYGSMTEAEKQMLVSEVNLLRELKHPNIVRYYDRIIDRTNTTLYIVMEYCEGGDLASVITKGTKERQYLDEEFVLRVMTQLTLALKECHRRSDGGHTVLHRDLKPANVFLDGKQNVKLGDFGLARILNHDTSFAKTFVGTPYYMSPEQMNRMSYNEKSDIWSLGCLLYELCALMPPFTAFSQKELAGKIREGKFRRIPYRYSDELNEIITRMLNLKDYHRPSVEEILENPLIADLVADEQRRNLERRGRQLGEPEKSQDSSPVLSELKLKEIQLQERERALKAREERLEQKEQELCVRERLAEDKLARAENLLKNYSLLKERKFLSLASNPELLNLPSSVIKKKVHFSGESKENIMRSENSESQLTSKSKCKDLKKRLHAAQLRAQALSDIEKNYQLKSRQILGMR
# [15] = biological target: T6, Serine/threonine-protein kinase Nek2 (Homo sapiens); conditions: at 1 µM
# [16] = biological target: Serine/threonine-protein kinase Nek6 (Homo sapiens) (UniProt Q9HC98); conditions: at 0.1 µM
# [17] = biological target: Serine/threonine-protein kinase Nek6 (Homo sapiens) (UniProt Q9HC98); conditions: at 1 µM
# [18] = biological target: Serine/threonine-protein kinase Nek7 (Homo sapiens) (UniProt Q8TDX7); conditions: at 0.1 µM
# [19] = biological target: Serine/threonine-protein kinase Nek7 (Homo sapiens) (UniProt Q8TDX7); conditions: at 1 µM
# [20] = biological target: T7, Serine/threonine-protein kinase Nek9 (Homo sapiens) (UniProt Q8TD19); conditions: at 0.1 µM;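 further: reported value is the mean percent inhibition of NEK9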
# T7 sequence (whole entry): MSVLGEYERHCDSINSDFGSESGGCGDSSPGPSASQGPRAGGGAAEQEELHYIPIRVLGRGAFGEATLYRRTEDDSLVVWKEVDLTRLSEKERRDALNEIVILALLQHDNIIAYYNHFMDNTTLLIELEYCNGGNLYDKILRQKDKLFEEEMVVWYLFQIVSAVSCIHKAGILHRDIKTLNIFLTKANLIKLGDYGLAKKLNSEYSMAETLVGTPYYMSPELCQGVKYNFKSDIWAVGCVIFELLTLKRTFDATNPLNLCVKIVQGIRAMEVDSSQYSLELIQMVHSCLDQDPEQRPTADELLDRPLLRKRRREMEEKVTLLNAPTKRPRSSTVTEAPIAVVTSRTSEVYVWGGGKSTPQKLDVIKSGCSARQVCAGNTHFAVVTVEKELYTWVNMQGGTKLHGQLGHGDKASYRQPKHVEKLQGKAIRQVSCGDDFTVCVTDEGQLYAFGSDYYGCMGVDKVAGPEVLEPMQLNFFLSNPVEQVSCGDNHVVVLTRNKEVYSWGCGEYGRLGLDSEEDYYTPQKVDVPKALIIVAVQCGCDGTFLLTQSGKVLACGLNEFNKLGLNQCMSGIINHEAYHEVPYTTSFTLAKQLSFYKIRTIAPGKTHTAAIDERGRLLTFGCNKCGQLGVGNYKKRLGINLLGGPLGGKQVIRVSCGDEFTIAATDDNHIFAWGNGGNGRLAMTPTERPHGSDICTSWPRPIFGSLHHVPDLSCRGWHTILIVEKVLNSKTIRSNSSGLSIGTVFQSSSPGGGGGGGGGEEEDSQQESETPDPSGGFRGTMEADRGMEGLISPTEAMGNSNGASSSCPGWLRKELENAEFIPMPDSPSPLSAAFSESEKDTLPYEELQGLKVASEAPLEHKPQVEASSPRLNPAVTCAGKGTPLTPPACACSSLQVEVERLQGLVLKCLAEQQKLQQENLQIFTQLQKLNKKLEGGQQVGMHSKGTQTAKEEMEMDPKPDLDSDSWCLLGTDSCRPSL
# Chain of Serine/threonine-protein kinase Nek6 (Homo sapiens) (Q9HC98 whole entry): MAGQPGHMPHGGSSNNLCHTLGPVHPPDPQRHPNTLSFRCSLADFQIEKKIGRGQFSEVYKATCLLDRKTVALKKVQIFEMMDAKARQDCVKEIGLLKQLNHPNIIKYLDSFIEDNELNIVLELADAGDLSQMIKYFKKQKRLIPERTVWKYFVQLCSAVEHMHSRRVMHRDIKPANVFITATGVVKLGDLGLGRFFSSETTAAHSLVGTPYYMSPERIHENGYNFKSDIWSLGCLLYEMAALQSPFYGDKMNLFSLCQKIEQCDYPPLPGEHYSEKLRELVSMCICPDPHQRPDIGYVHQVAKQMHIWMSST
# Chain of Casein kinase II subunit alpha (Homo sapiens) (P68400 whole entry, looked up): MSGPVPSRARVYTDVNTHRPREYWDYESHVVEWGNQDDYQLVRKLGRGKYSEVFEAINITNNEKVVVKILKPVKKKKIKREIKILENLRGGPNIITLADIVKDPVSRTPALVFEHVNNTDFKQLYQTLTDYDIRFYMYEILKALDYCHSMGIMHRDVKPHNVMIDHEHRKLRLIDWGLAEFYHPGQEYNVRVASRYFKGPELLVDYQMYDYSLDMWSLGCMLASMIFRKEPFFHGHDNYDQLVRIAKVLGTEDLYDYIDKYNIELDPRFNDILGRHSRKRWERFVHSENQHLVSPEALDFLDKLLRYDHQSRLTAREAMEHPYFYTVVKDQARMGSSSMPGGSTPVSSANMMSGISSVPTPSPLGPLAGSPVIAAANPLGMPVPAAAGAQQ
# Chain of Serine/threonine-protein kinase Nek7 (Homo sapiens) (Q8TDX7 whole entry, looked up): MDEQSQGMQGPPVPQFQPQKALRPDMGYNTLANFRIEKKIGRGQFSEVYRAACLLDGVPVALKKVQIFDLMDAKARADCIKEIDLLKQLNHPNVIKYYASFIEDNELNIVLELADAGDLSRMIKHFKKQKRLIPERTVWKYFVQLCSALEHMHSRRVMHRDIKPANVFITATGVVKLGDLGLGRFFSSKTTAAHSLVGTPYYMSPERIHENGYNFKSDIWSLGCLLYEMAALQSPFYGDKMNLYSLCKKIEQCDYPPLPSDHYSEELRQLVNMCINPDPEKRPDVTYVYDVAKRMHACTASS
# Chain of Sphingosine kinase 1 (Homo sapiens) (Q9NYA1 whole entry): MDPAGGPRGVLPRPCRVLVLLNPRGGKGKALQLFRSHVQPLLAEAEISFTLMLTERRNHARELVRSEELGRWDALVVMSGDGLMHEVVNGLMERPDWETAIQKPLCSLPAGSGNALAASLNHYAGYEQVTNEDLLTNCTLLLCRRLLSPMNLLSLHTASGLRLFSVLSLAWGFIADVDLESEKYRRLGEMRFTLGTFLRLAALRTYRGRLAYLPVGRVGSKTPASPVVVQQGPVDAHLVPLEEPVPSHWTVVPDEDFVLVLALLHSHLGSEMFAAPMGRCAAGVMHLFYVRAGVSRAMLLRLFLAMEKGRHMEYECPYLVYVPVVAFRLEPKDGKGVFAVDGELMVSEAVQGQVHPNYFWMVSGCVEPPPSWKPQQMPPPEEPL
smiles,measurement,setting,value
CCn1c(-c2nonc2N)nc2c(N3CCCC3)nccc21,inhibition,[1],-1.44%
same,inhibition,[2],0.74%
same,inhibition,[3],-0.77%
same,inhibition,[4],-0.14%
same,inhibition,[5],-0.49%
same,inhibition,[6],8.52%
same,inhibition,[7],5.88%
same,inhibition,[8],0.45%
same,inhibition,[9],-0.76%
same,inhibition,[10],-2.71%
same,inhibition,[11],-2.89%
same,inhibition,[12],-0.04%
same,inhibition,[13],0.27%
same,inhibition,[14],-0.88%
same,inhibition,[15],-0.91%
same,inhibition,[16],0.88%
same,inhibition,[17],-1.63%
same,inhibition,[18],2.1%
same,inhibition,[19],-1.35%
same,inhibition,[20],2.28%
